# According to PubChem BioAssay AID651812 (National Center for Advancing Translational Sciences (NCATS), 2012):
# Screen size: about 2,100 compounds; about 650 (31%) were called active. Roughly 16% stayed inconclusive and do not appear here. Some of the results follow. A number with no mark means an inactive call. Calls follow the shape of the dose curve; as a rule, active = well fitted inhibition curve with a large enough effect; inconclusive = small, poorly fitted or top-dose-only effect; inactive = flat fitted curve, though single readings scatter.
# Assay: qHTS for inhibitors of Vif-A3G interactions: Cherry picks; also: nearly all actives have a fitted effect of over 80% in size; as to activity, negative = fluorescence increase: % of control where 0% means no effect
# Conditions: HeLa A3G-eYFP + Vif (tagged APOBEC3G with the HIV-1 protein that degrades it), 24 h; Potency: eYFP fluorescence increase; series mostly up to 36.9 µM; activity, negative = fluorescence increase: at the top concentration
# Excerpt: The recent discovery and characterization of host restriction factors, which provide a potent defense to invading retroviruses, has provided new targets for antiviral drug development. APOBEC3G (A3G) and APOBEC3F (A3F) are potent cytidine deaminases that block HIV-1 replication; HIV-1 expresses the Vif protein, which counteracts A3G and A3F by binding to them and inducing their proteasomal degradation. The Vif-A3G and Vif-A3F interactions provide two potential targets for development of small molecules which can interfere with the ability of Vif to degrade A3G or A3F. […] To identify inhibitors that can interfere with Vif mediated degradation of A3G and A3F, we have developed Hela cell lines that stably express A3G or A3F tagged with eYFP at the C-terminal end (A3G-eYFP or A3F-eYFP, respectively) and Vif. In the absence of an inhibitor, Vif induces degradation of A3G-eYFP and A3F-eYFP, and the cells are not fluorescent. In the presence of an inhibitor, it is expected that Vif will be unable to degrade A3G-eYFP and/or A3F-eYFP, resulting in an increase in yellow fluorescence. In this assay, Vif A3G was screened against the cherry picks ordered from the MLSMR. NIH Chemical Genomics Center [NCGC] NIH Molecular Libraries Probe Centers Network [MLPCN] MLPCN Grant: MH093245 Assay Submitter (PI): Vinay Pathak, National Cancer Institute
# A3G-Vif cells were harvested from T225 flask and resuspended in phenol free OPTI-MEM medium with 5% FBS. Then 5 uL of 140,000 cells/mL resuspended cells was dispensed into each well of low base Aurora COC 1,536-well plates (black walled, clear bottom) using a Multidrop Combi dispenser. After overnight culture at 37 deg C with 5% CO2, a total of 23 nL of compounds at 5 selected concentrations from the NPC or positive control (2 mM stock of MG132) in DMSO was transferred to each well of the assay plate using a pintool (Kalypsys, San Diego, CA), and the plates were further incubated at 37 deg C with 5% CO2 for 24 hours. After that, the plates were measured on Acumen Explorer (TTP Lab Tech). The fluorescence was detected by 488 nm/Ex and […].
# Potency is read from the fitted curve at half-maximal effect.
Structure (SMILES),"activity, negative = fluorescence increase",Potency
CN(C)S(=O)(=O)c1ccc2c(c1)/C(=C/c1cc3c([nH]1)CCCC3)C(=O)N2,–,2.23 µM (active)
C/C(=N\NC(N)=S)C12CC3CC(CC(C3)C1)C2,0.102%,–
CCCCCCc1cc2cc(-c3nnc(-c4ccccc4)o3)c(=O)oc2cc1O,–,1.58 µM (active)
O=C1S/C(=C/c2ccc(N3CCOCC3)o2)C(=O)N1Cc1ccc(F)cc1,–,2.8 µM (active)
COc1ccc(Nc2nc(C)nc3sc4c(c23)CCC4)cc1O,-8.04%,–
NC(=O)c1ccccc1NC(=S)NC(=O)CCc1ccccc1,1.18%,–
CN(C)c1ccc2ccc3cccc4ccc1c2c34,–,14.6 µM (active)
COc1cc2c(cc1OC)CN(C(=O)c1cc(=O)c3ccccc3o1)CC2,1.2%,–
C=CCNC(=S)N/N=C(\C)c1ccc(OC)cc1,6.78% [at 46.1 µM],–
COc1ccc(-n2c(O)c(/C=N/NS(=O)(=O)c3ccc(C)c([N+](=O)[O-])c3)c3ccccc3c2=O)cc1OC,–,11.6 µM (active)
COC(=O)c1cc(NC(=O)c2ccccc2)c(=O)oc1/C=C/Nc1ccc(Oc2ccccc2)cc1,–,11.6 µM (active)
CNCC(O)Cn1c2c(c3ccccc31)CCCC2 (stereo not drawn),-0.603%,–
CO/N=C\CC(=O)Nc1ccc(Cl)c(Cl)c1,-4.64%,–
O=C(C(=Cc1ccccc1)CN1CCCCC1)c1ccccc1,-0.537%,–
Cc1ccc(NC(=O)Cn2ncc(Cl)c(Cl)c2=O)cc1S(=O)(=O)N1CCCCC1,-4%,–
CCC1=Nc2cc(C(=O)NCc3cccnc3)ccc2Sc2ccc(C)cc21,-8.44%,–
O=[N+]([O-])c1ccc(N/N=C/c2c[nH]c3ccccc23)cc1,–,11.6 µM (active)
COc1cccc(CNCCSc2nnnn2C)c1OCc1ccc(F)cc1,2.21% [at 46.1 µM],–
O=C(CCc1ccccc1)Nc1ccc(Cl)cn1,-19.7%,–
O=[N+]([O-])c1ccc(C2=Nc3cc(Cl)ccc3OC2)cc1,–,29.1 µM (active)
COc1ccc2[nH]cc(/C=C/c3cc[n+](C)cc3)c2c1,–,13 µM (active)
O=C(/C=C/c1ccco1)NC(=S)Nc1cccc(-c2nc3ccccc3o2)c1,-10.6%,–

Structure (SMILES),"activity, negative = fluorescence increase",Potency
CCS(=O)(=O)N1N=C(c2ccc(C)cc2)CC1c1cc2ccc(OC)cc2nc1Cl (stereo not drawn),-5.93% [at 46.1 µM],–
Cc1c(N/N=C(\C#N)C(=O)c2ccc(Cl)cc2)c(=O)n(-c2ccccc2)n1C,–,20.6 µM (active)
N#C/C(=C\c1ccc(N2CCOCC2)o1)C(=O)NCCc1ccccc1,–,23.1 µM (active)
CC(C)(C)OC(=O)NCc1ccc(NC(=O)c2nc[nH]c2C(=O)NCCCNC(=O)c2[nH]cnc2C(=O)Nc2ccc(CNC(=O)OC(C)(C)C)cc2)cc1,-19.8%,–
COc1ccccc1NS(=O)(=O)c1cc([N+](=O)[O-])ccc1N/N=C/c1sc(N2CCOCC2)nc1-c1ccccc1,–,2.06 µM (active)
Cc1cccc(C(=O)Nc2nnc(C3=COCCO3)o2)c1,7.13% [at 46.1 µM],–
CC(NC(=S)Nc1cccc(C(F)(F)F)c1)C(C)(C)C (stereo not drawn),13.5% [at 46.1 µM],–
COc1cc(/C=C2/SC(=S)N(CCC(=O)Nc3ccccc3)C2=O)cc(OC)c1OC,–,18.4 µM (active)
COc1ccc2o/c(=N/NC(=O)c3cccs3)c(C(N)=O)cc2c1,–,14 µM (active)
COc1ccc(NC(=O)c2ccc3c(c2)c(C)c(C)n3Cc2ccc(F)cc2)cc1,0.527% [at 46.1 µM],–
O=C(Nc1cc(F)cc(F)c1)c1ccc(NCCc2ccccc2)c([N+](=O)[O-])c1,–,14.6 µM (active)
CCOC(=O)N1CCC(Nc2nc3ccccc3nc2NS(=O)(=O)c2ccc(Cl)cc2)CC1,0.827% [at 46.1 µM],–
Cc1cc(C)cc(C(=O)N2CC(=O)Nc3ccccc32)c1,-15.5%,–
CN(C)c1ccc(/C=C/c2cc(/C=C/c3ccc(N(C)C)cc3)c3ccccc3n2)cc1,–,6.51 µM (active)
CC(=Nc1ccccc1)C1=C(O)C(Cc2ccccc2)NC1=O (stereo not drawn),-18.4%,–
Cc1ccc(F)c(S(=O)(=O)NC(=O)C2(C)CCN2C(=O)Cc2ccc(Cl)cc2Cl)c1 (stereo not drawn),3.77%,–
C(=C\c1c[nH]c2ccccc12)/c1ccc2ccccc2n1,–,18.4 µM (active)
O=C1OC(/C(=C\Nc2cc(Cl)ccc2O)[N+](=O)[O-])c2ccccc21 (stereo not drawn),-18.2%,–
Cc1nc2c3cc(F)ccc3n(Cc3ccccc3F)c2s1,-11.9%,–
CCOc1ccc(Cn2c3ccc(OC)cc3c3nc4ccccc4nc32)cc1,–,16.4 µM (active)
Fc1cccc(F)c1/C=N/NC(=S)Nc1cccnc1,9.86% [at 46.1 µM],–
C1=Cc2ccccc2/C1=C\c1cc2c3c(c1)CCCN3CCC2,–,18.4 µM (active)

Structure (SMILES),"activity, negative = fluorescence increase",Potency
Cc1cc(C)cc(NC(=O)/C=C/c2ccc([N+](=O)[O-])s2)c1,–,23.1 µM (active)
CC(=O)Nc1cccc(-c2ccnc3c2CC(C(=O)Nc2cccc(N(C)C)c2)O3)c1 (stereo not drawn),-3.68%,–
COc1ccc(CNCC(=O)Nc2ccccc2-n2cccc2)cc1,-5.31%,–
Cc1ccc(/C=N/NC(=O)c2nc3nc(C)cc(C)n3n2)cc1,11.1% [at 46.1 µM],–
COc1cc(C2c3cc4c(cc3C(OC3OC5COC(c6cccs6)OC5C(O)C3O)C3COC(=O)C23)OCO4)cc(OC)c1O (stereo not drawn),-29.5%,–
CCn1c(CNC(=O)c2cc(OC)c(OC)c(OC)c2)cc2cc(C)ccc21,-2.87% [at 46.1 µM],–
CCOC(=O)c1cc(-c2ccccc2)sc1NC(=S)Nc1cc(C)ccn1,–,10.3 µM (active)
CCc1ccc(C(=O)/C=C/c2ccc([N+](=O)[O-])o2)cc1,–,14 µM (active)
Cc1cc(NC(=O)CSc2nc3c(C)cccc3cc2C#N)no1,–,20.6 µM (active)
Cc1cc(C)nc(Nc2nc(C(N)Cc3ccccc3)cs2)n1 (stereo not drawn),-0.643%,–
Brc1ccc2c(c1)[C@H]1OCC[C@H]1[C@@H](c1cccs1)N2,-13.1%,–
CCCOc1ccc(N)cc1N,-3.69% [at 46.1 µM],–
COc1cc2c(cc1OC)C(C)N(C(=O)c1cc(Cl)nc(Cl)c1)CC2 (stereo not drawn),-1.61%,–
O=[N+]([O-])c1ccc(C2=NN(c3ccccc3)C(c3ccco3)C2)cc1 (stereo not drawn),–,1.25 µM (active)
O=C(N/N=C/c1ccc([N+](=O)[O-])o1)c1cc(-c2ccc(-c3ccccc3)cc2)nc2ccccc12,-17.5%,–
CC1=C/C(=C\C=C(C#N)C#N)N(C)c2ccccc21,–,2.59 µM (active)
C[C@H]1CN([C@@H](C)CO)C(=O)Cc2cc(NC(=O)CCC(F)(F)F)ccc2O[C@H]1CN(C)S(=O)(=O)c1ccc(F)cc1,-5.1%,–
CCC(C)[C@H](NC(=O)N1CC(=O)Nc2ccccc21)C(=O)Nc1ccccc1C (stereo partly drawn),2.3%,–
COc1ccc(NC(=O)C2Cc3c(-c4cccc(C(C)=O)c4)ccnc3O2)cn1 (stereo not drawn),0.238%,–
COc1ccccc1N1CCN(c2ncnc3c2oc2ccccc23)CC1,1.39%,–
O=C(N/N=C/c1c[nH]c2ccccc12)C1COc2ccccc2O1 (stereo not drawn),-1.58%,–
CN1/C(=C/C=C(/C#N)C(N)=O)C(C)(C)c2ccccc21,-16.1%,–

Structure (SMILES),"activity, negative = fluorescence increase",Potency
O=c1oc2cc(O)ccc2cc1-c1nc(-c2ccc(Cl)c(Cl)c2)cs1,–,1.84 µM (active)
CCOc1cc(/C=C/C(=O)c2ccc(OC)c(CN3CCOCC3)c2)cc(Br)c1O,–,18.4 µM (active)
CCN1CCN(c2c(/C=C3\SC(=S)N(Cc4ccco4)C3=O)c(C)c(C#N)c(=O)n2C)CC1,–,18.4 µM (active)
O=C(c1ccccc1F)n1c2c(c3ccccc31)CCCC2,1.62%,–
CC(=O)Nc1ccc(C2=CC(=O)C[C@H](c3ccc(Cl)cc3)C2)cc1,–,18.4 µM (active)
CCN(CC)c1nc2cc(OC)ccc2cc1C#N,6.08% [at 46.1 µM],–
CCOC(=O)c1[nH]c(C)c(C(=O)Nc2ccccc2F)c1C,-1.04%,–
O=C(/C=C/c1ccco1)N1CCc2ccccc21,-6.03% [at 46.1 µM],–
NNC(=S)Nc1c(F)cc(F)cc1Br,2.31% [at 46.1 µM],–
C=C(C(=O)c1ccccc1)C(NC(C)(C)C)c1ccccc1 (stereo not drawn),4.2%,–
COc1ccccc1/C=N/NC(=S)Nc1cccnc1,6.65% [at 46.1 µM],–
Cc1ccc(N=Cc2c(O)n(-c3nccs3)c(=O)c3ccccc23)c(C)c1,–,16.4 µM (active)
CCOc1ccccc1Nc1nnc(-c2cc3cc(OC)ccc3oc2=O)s1,–,7.31 µM (active)
Cc1ccc(S(=O)(=O)Nc2cc(Cl)c(O)c3ncccc23)cc1,-0.848%,–
CC1(C(=O)Nc2ccc3c(c2)OCO3)Cc2c(-c3ccccc3)ccnc2O1 (stereo not drawn),1.09%,–
COc1cc(/C=C/C(C)=NNc2ccccc2)ccc1O,-7.3%,–
COc1ccc(/C=C/C=C2\NC(=S)NC2=O)cc1,–,6.51 µM (active)
COc1ccc2c(c1)/C(=C\c1cccc(/C=C3/C(=O)Nc4ccc(OC)cc43)n1)C(=O)N2,0.897%,–
COc1ccc(-c2ccnc(-c3ccc(O)cc3)n2)cc1,-14.4%,–
COC(=O)[C@@H]1Cc2c([nH]c3ccccc23)C(C)(C)N1C(=O)CCl,-4.24%,–
O=C(NCc1cccnc1)c1cccc(NS(=O)(=O)c2ccc(Br)cc2)c1,-0.847%,–
O=C(Cn1cnc2c(cnn2-c2ccc(F)cc2)c1=O)NCc1ccco1,-0.883%,–

Structure (SMILES),"activity, negative = fluorescence increase",Potency
Cc1ccc2[nH]c3c(c2c1)CCCC3NC(=O)CCl (stereo not drawn),0.871%,–
COc1ccc(S(=O)(=O)N2CCN(C(=O)c3ccc([N+](=O)[O-])o3)CC2)cc1,1.28%,–
CN(C)c1ccc(/C=C/c2ccnc3ccccc23)cc1,–,18.4 µM (active)
C=CCSc1nnc(C)c(/C=C/Nc2ccc(Cl)cc2)n1,–,20.6 µM (active)
CCN(CC)c1ccc(/C=C2\C(=N)N3N=C(CC(=O)N4CCOCC4)SC3=NC2=O)cc1,–,0.177 µM (active)
Cc1ccc(N=C2NC(=O)CC(C(=O)Nc3ccc4c(c3)OCO4)S2)cc1 (stereo not drawn),-1.13%,–
CCCCOc1nc2ccccc2nc1NS(=O)(=O)c1ccc(F)cc1,5.52% [at 46.1 µM],–
COc1cc(OC)cc(C(=O)N2CC(=O)Nc3ccccc32)c1,-6.01%,–
Cc1ccc(-c2nc(SCCOc3ccccc3C)n3[nH]c(=O)cc3n2)cc1,6.77% [at 46.1 µM],–
CC(=O)c1cccc(NC(=O)/C=C/c2ccc([N+](=O)[O-])s2)c1,–,8.2 µM (active)
N#Cc1c(NC(=O)/C=C/C(=O)O)sc2c1CCN(Cc1ccccc1)C2,-27.1% [at 46.1 µM],–
O=C(Cc1cc2ccccc2o1)NCc1ccc(F)cc1,-2.9%,–
Clc1ccccc1C1CC(c2ccccc2)=Nc2ccccc2N1 (stereo not drawn),-8.72% [at 46.1 µM],–
Cc1ccc2nc3sc(C(=O)N4CCCc5ccccc54)c(N)c3cc2c1,–,14 µM (active)
CCN(CC)c1ccc2c(c1)OC(N)=C(C#N)C2c1cccnc1 (stereo not drawn),–,17.7 µM (active)
CC(C)C1C(=O)N(Cc2cn(CCC3OCCCO3)nn2)CCS(=O)(=O)N1Cc1ccc(-c2cccc(CO)c2)cc1 (stereo not drawn),-11.4%,–
COC(=O)c1sc(NC(=O)c2ccc([N+](=O)[O-])o2)c(C#N)c1C,-13.6%,–
Cc1cc(N2CCN(C)CC2)ccc1NC(=O)c1c2c(nc3ccccc13)CCN(Cc1ccccc1)C2,0.0382%,–
Cc1[nH]c2ccccc2c1/C=N/Nc1ccc([N+](=O)[O-])cc1,–,13 µM (active)
C(=Cc1c[nH]c2ccccc12)c1nccc2ccccc12,–,18.4 µM (active)
